This is an account of results in PubChem BioAssay AID651551 (Sanford-Burnham Center for Chemical Genomics, 2012).

The assay can be described thus: GAPDH versus PEG-3 reporter suppression – cell-based, luminescence, counter-screen for PEG-3 promoter inhibitor project, SAR follow-up (AID 651551). The note with it: HeLa PEG-Prom / GAPDH luciferase reporter, 6 or 24 h, run 2, 6 h; at 99 µM (top of the series). A general note: A counterscreen serves to expose hits that act by an unwanted route or on another target.

As to `O=C(Nc1nc(-c2ccccc2)cs1)c1nn(-c2ccccc2)c(=O)c2ccccc12`, the inhibition % (higher = more inhibition) worked out at 28.9%.
Next, `Cc1cc(NC(=O)c2ccccc2)n(-c2nc3ccccc3[nH]2)n1`: 15.3%; `COc1ccc(-n2nc(C(=O)NCC(=O)Nc3ccc(OC)c(OC)c3)c3ccccc3c2=O)cc1`: 55.7%; `Cc1cc(NC(=O)c2ccccc2)n(-c2nc3ccccc3n2C)n1`: 16.7%.
`CCn1nc(C(=O)Nc2nc(-c3ccccn3)cs2)c2ccccc2c1=O`: the inhibition % (higher = more inhibition) amounted to 72.7%.
Take `Cc1ccc(Cl)cc1Nc1nc(-c2sc(NC(=O)c3ccco3)nc2C)cs1`: the inhibition % (higher = more inhibition) was found to be 71%.
Next, `Cc1nc(NC(=O)c2ccccc2)sc1-c1csc(Nc2ccccc2Cl)n1`: -2.1%; `COc1ccc(Cl)cc1Nc1nc(-c2sc(NC(=O)c3ccccc3)nc2C)cs1`: 33.6%; `Cc1cc(NC(=O)c2cccc(C)c2C)n(-c2nc3ccccc3[nH]2)n1`: 19.1%.
Take `CCCn1nc(C(=O)Nc2nc(-c3ccncc3)cs2)c2ccccc2c1=O`: the inhibition % (higher = more inhibition) came out at 56.1%.
With `CCCn1nc(C(=O)Nc2nc(-c3ccccn3)cs2)c2ccccc2c1=O` the figure was 64.7%; with `Cc1cc(NC(=O)c2ccccc2C(F)(F)F)n(-c2nc3ccccc3[nH]2)n1`, 91.4%.
With `Cc1nc(NC(=O)c2ccccc2)sc1-c1csc(Nc2ccccc2)n1` the figure was 74.5%.
With `Cc1nc(NC(=O)c2ccccc2)sc1-c1csc(Nc2cccc(Cl)c2C)n1` the figure was 35.5%; with `CCn1cc(C(=O)NCc2ccco2)c(=O)c2cc(S(=O)(=O)N3CCCC3)ccc21`, 42.1%.
On to `O=C(Nc1nccs1)c1nn(-c2ccccc2)c(=O)c2ccccc12`, for which the inhibition % (higher = more inhibition) is 50.3%.
Next, `COc1ccc(-n2nc(C(=O)NCC(=O)Nc3cccc(OC)c3)c3ccccc3c2=O)cc1`: 28.5%; `COc1ccccc1Nc1nc(-c2sc(NC(=O)c3ccco3)nc2C)cs1`: 72.7%; `COCCCNC(=O)c1ccc(Cn2c(=O)c3ccccc3n(Cc3ccccc3C#N)c2=O)cc1`: 21.9%.
`O=C(Nc1nc2ccccc2s1)c1nn(-c2ccccc2)c(=O)c2ccccc12`: the inhibition % (higher = more inhibition) was 6.36%.
With `Cc1cc(NC(=O)c2ccccc2C)n(-c2nc3ccccc3[nH]2)n1` the figure was 26.1%; with `COc1ccc(-n2nc(C(=O)NCC(=O)Nc3cc(OC)c(OC)c(OC)c3)c3ccccc3c2=O)cc1OC`, 26.1%.
Consider `CCCn1nc(C(=O)Nc2nc3ccccc3s2)c2ccccc2c1=O`, for which the inhibition % (higher = more inhibition) turned out to be 12.5%.
